The values below come from PubChem BioAssay (NCI).

Molecules are shown by their SMILES. This is part of a sample that, as a whole, favours compounds with a hit. Of some 83,000 tested, about 20% had one in any assay.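 A percent growth of 40 corresponds to 60% growth inhibition; 0 means no net growth; -100 means all cells died. Active threshold: below 10.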 A number with no mark means an inactive call. Active and inactive are the calls of the source.

What all share (assay): NCI-60 one-dose screen, 48 h (100 = growth as untreated, 0 = no growth, -100 = all killed)
Common to all, as to conditions: 10 µM unless noted

The subject of experiment [1] is NCI-H23 lung.
Experiment [2] deals with NCI-H226 lung.
The subject of experiment [3] is NCI-H322M lung.
The subject of experiment [4] is HOP-62 NSCLC.
For experiment [5], the system named is NCI-H460 lung.
In experiment [6] the test system is HOP-92 NSCLC.
For experiment [7], the system named is A549/ATCC NSCLC.
For experiment [8], the system named is 786-0 renal.
Experiment [9] deals with COLO 205 colon.
Experiment [10] deals with DU-145 prostate.
Experiment [11] deals with K-562 leukemia.
Experiment [12] has as its system MALME-3M melanoma.
Experiment [13] relates to MDA-MB-231 breast.
Experiment [14] relates to RXF 393 renal.
For experiment [15], the system named is SF-268 CNS.
The subject of experiment [16] is SF-295 CNS.
The subject of experiment [17] is SF-539 CNS.
The test system of experiment [18] is UACC-257 melanoma.
In experiment [19] the test system is M14 melanoma.

As for `CC(=O)N1N=C(c2ccc3c(c2)OCO3)CC1c1c(C)nn(-c2ccccc2)c1N(C)Cc1ccccc1` (configuration not stated), the growth in experiment [1] is 86.9%; in [2], 76.3%; in experiment [3] it was 89.6%; in [4], 77.1%; in experiment [5], 79.1%; in experiment [6], 46.1%. The growth in experiment [7] is 50.6%; in experiment [8], 85.5%; in experiment [9], 79.3%; in [10], 94.6%; in experiment [11], 56.5%; in [12], 84.8%. The growth in [13] was 81%; in [14], 79.2%; in experiment [15], 74.4%; in experiment [16], 68.9%; in experiment [17], 94.5%; in experiment [18], 56.7%. Further, the growth in [19] was 77.2%.
`Nc1nc(Nc2ccccc2SSc2ccccc2Nc2nc(N)nc(C(Cl)(Cl)Cl)n2)nc(C(Cl)(Cl)Cl)n1`: the growth in experiment [1] is 54%; in [2], 64.6%; in [3], 75.3%; in experiment [4], -34% (active); in [5], 69.6%; in [6] it was 131%. Besides, the growth in experiment [7] is -42.5% (active); in [8], 70%; in experiment [9], 114%; in [10], 82.3%; in experiment [11], 52.8%; in experiment [12] it was 75%. Moreover, the growth in [13] was 44.1%; in [14], 67.2%; in experiment [15] it was 50.5%; in experiment [16], 27.4%; in experiment [17], 84.3%; in experiment [18] it was 100%. For the same compound, the growth in experiment [19] was 67%.
`Nc1nc(Nc2ccccc2SSc2ccccc2Nc2nc(N)nc(-c3cccc(Cl)c3)n2)nc(-c2cccc(Cl)c2)n1`: the growth is 78.6% in experiment [1]; 82.7% in experiment [2]; 91.8% in [3]; 7.83% (active) in [4]; 89.9% in experiment [5]; 105% in experiment [6]. The growth in experiment [7] is -24.8% (active); in [8] it was 99.1%; in experiment [9] it was 119%; in [10], 97%; in experiment [11] it was 81.9%; in [12] it was 104%. Besides, the growth in experiment [13] is 74.8%; in [14], 106%; in experiment [15], 99.9%; in [16], 79.2%; in [17] it was 99.6%; in experiment [18], 112%. In [19], the growth was 95.4%.
As for `COc1cc(C(=O)/C=C/c2cccc(Nc3ccnc4cc(Cl)ccc34)c2)cc(OC)c1OC`, the growth in experiment [1] was 11.1%; in experiment [2], -18.7% (active); in experiment [3], 8.86% (active); in experiment [4], -76.8% (active); in experiment [5], 4% (active); in experiment [6] it was 16.3%. For the same compound, the growth in [7] is -38.7% (active); in experiment [8], -74.1% (active); in experiment [9], -36.1% (active); in experiment [10], -0.714% (active); in experiment [11], -6.81% (active); in experiment [12], 9.8% (active). Besides, the growth in experiment [13] is -5.45% (active); in [14] it was -71.9% (active); in experiment [15], -16.6% (active); in [16] it was 3.06% (active); in experiment [17], -46.1% (active); in experiment [18] it was 30.6%. For the same compound, the growth in experiment [19] was -11.6% (active).
Turning to `CCOc1cc(/C=C/C(=O)CC(=O)/C=C/c2ccc(OC(=O)CNc3nc4ccc(OC)cc4s3)c(OCC)c2)ccc1OC(=O)CNc1nc2ccc(OC)cc2s1`, the growth in [1] was 55.7%; in experiment [2] it was 64.5%; in [3], 88.6%; in experiment [4], 63.9%; in experiment [5] it was 57.5%; in experiment [6] it was 90.9%. Further, the growth in experiment [7] was 48.2%; in experiment [8], 32.2%; in experiment [9] it was 109%; in experiment [10], 15.5%; in experiment [11] it was 2.04% (active); in experiment [12], 94.4%. Moreover, the growth in [13] was 64.5%; in experiment [14], -29.9% (active); in experiment [15], 26%; in experiment [16], 63.5%; in [17] it was 3.65% (active); in experiment [18], 67.6%. Further, in [19], the growth is 21.1%.
Take `O=C(C(=O)N1CCOCC1)c1cn(CCCn2cc(C(=O)C(=O)N3CCOCC3)c3ccccc32)c2ccccc12`: the growth in [1] is 113%; in experiment [2], 102%; in experiment [3], 103%; in experiment [4] it was 103%; in experiment [5], 129%; in [6] it was 78.8%. Also, the growth is 104% in experiment [7]; 104% in experiment [8]; 105% in experiment [9]; 115% in experiment [10]; 111% in [11]; 99.8% in [12]. The growth in experiment [13] was 93.4%; in experiment [14], 119%; in [15] it was 105%; in experiment [16] it was 106%; in experiment [17], 102%; in [18], 107%. In addition, the growth in experiment [19] is 101%.
With `COc1ccc(OC)c(CCn2cncc2-c2c[nH]c3cc(Br)ccc23)c1`, the growth in [1] is 30.1%; in [2], 41.5%; in experiment [3], 87.1%; in [4] it was 38%; in experiment [5] it was 36.7%; in experiment [6], 20.6%. Besides, the growth in [7] was 31.2%; in experiment [8] it was 59.5%; in experiment [9], 7.59% (active); in experiment [10], 63.3%; in experiment [11], 7.3% (active); in experiment [12] it was 37.7%. The growth in experiment [13] is 48.7%; in experiment [14], 51.9%; in experiment [15] it was 45.6%; in experiment [16] it was 18.4%; in experiment [17], 56.3%; in experiment [18] it was 29.9%. Moreover, the growth in experiment [19] was 26.4%.
Consider `COc1cc(/C=C/c2cc(/C=C/c3ccc(O)c(OC)c3)n(C(=O)Cc3ccccc3)n2)ccc1O`, for which the growth in experiment [1] is 1.94% (active); in experiment [2] it was 13.7%; in experiment [3], 9.62% (active); in experiment [4], 2.82% (active); in [5], 4.69% (active); in experiment [6] it was -0.112% (active). Further, the growth in [7] is 4.22% (active); in experiment [8] it was 10.2%; in [9], -64.3% (active); in [10] it was 17.3%; in experiment [11], 1.69% (active); in experiment [12], -0.485% (active). Also, the growth in experiment [13] was 15.2%; in experiment [14], -42.6% (active); in [15] it was 9.64% (active); in [16], 8.28% (active); in [17] it was -23.1% (active); in experiment [18], -5.67% (active). In addition, the growth in experiment [19] was 0.243% (active).
